Experimental data published in the supplement of paper PMC10849652.
About 7,900 targets were measured; listed, in parts, are those with a hit and a random draw of the rest. About 0.6% of all pairs of compound and target were hits.

Experiments:
Test in all cases: log2 fold change, soluble protein after heating vs DMSO (PISA); higher = thermal stabilisation; K562 cells, 10 uM, 30 min; active = over 0.2 and 3.5 SD of the protein, either way, in both replicates (recomputed)
[1] = compound: C1=CC=C(C=C1)[C@H](COC2=CC3=C(C=C2)NC(=O)N3)NC(=O)C4=CC=CN(C4=O)CC5=CC(=C(C=C5)F)F
Method in brief: (§1)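 Soluble protein was defined as the supernatant after 21,000xg for 90 min. It came from K562 cells at 2×10^6 cells/mL given 10 μM compound for 30 min, heated in aliquots for 3 min across 48°C-58°C, pooled, and extracted in PBS with 0.5% NP-40 at 4°C, and was quantified by TMTpro 16plex LC-MS/MS with equalised channel sums. Thermal stability against control samples, from duplicates, is reported as log2 fold change.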

[2] = compound: CC1=C(SC2=C1C(=N[C@H](C3=NN=C(N32)C)CC(=O)N)C4=CC=C(C=C4)Cl)C
Method in brief: as §1

[3] = compound: CC1=C2C(=CC=C1)N=C(N(C2=O)C3=CC=CC=C3C)CN4C=NC5=C(N=CN=C54)N
Method in brief: as §1

[4] = compound: Cc1sc2c(c1C)C(c1ccc(Cl)cc1)=N[C@@H](CC(=O)OC(C)(C)C)c1nnc(C)n1-2
Method in brief: as §1

[5] = compound: c1ccc([C@@H]2C[C@H]2NC2CCNCC2)cc1
Method in brief: as §1

Measured: log2 fold change

SUCLG1 (UniProt P53597)
UniProt P53597, sequence (P53597 whole entry, looked up): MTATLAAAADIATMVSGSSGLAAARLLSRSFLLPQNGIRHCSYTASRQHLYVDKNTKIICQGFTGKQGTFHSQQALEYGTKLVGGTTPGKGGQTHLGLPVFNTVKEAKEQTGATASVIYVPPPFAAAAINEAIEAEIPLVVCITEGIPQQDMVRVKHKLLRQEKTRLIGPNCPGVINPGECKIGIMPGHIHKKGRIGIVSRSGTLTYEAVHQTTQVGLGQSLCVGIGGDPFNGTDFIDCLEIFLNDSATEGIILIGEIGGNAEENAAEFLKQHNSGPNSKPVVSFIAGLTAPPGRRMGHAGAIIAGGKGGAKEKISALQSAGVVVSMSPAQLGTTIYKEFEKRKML
inactive: [1] 0.004 | [2] 0.073 | [3] 0.042 | [4] -0.021 | [5] -0.041

SQSTM1 (UniProt Q13501)
inactive: [1] 0 | [2] 0.097 | [3] -0.128 | [4] 0.096 | [5] 0.012

SNX9 (UniProt Q9Y5X1)
inactive: [1] -0.051 | [2] 0.019 | [3] 0.048 | [4] 0.002 | [5] 0.017

SURF2 (UniProt Q15527)
inactive: [1] 0.056 | [2] -0.018 | [3] 0.033 | [4] -0.047 | [5] -0.044

STK38L (UniProt Q9Y2H1)
active: [2] 0.472
inactive: [1] -0.009 | [3] 0.162 | [4] 0.07 | [5] 0.224

TIMM13 (UniProt Q9Y5L4)
UniProt Q9Y5L4, sequence (Q9Y5L4 whole entry, looked up): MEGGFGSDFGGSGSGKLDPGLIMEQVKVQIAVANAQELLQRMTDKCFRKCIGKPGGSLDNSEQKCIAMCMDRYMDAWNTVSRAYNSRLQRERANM
inactive: [1] -0.049 | [2] 0.049 | [3] 0.012 | [4] -0.035 | [5] 0.013

STIM1 (UniProt Q13586)
UniProt Q13586, sequence (Q13586 whole entry, looked up): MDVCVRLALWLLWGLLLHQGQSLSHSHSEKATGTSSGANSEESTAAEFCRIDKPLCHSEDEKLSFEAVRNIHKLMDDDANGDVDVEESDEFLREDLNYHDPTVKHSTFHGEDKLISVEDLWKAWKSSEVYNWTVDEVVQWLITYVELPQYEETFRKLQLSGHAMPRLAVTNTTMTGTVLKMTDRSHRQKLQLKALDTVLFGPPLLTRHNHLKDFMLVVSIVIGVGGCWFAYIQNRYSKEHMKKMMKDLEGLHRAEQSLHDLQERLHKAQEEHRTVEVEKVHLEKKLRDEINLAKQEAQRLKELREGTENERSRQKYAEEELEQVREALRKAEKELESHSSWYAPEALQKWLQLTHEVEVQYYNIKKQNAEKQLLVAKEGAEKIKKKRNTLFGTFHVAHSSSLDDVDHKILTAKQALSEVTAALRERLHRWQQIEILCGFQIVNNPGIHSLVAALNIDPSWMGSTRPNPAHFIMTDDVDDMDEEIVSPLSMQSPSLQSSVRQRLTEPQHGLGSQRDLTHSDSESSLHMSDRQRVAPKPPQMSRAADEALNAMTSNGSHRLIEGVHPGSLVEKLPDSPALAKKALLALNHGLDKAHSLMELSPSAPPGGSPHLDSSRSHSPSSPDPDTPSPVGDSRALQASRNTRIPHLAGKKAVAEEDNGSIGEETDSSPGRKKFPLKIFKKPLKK
inactive: [1] -0.051 | [2] 0.044 | [3] 0.008 | [4] -0.014 | [5] -0.019

TEX30 (UniProt Q5JUR7)
inactive: [1] -0.162 | [2] -0.141 | [3] 0.235 | [4] 0.12 | [5] 0.052

SLC35A1 (UniProt P78382)
inactive: [1] -0.046 | [2] -0.108 | [3] 0.05 | [4] -0.07 | [5] 0.013

SLC35F6 (UniProt Q8N357)
inactive: [1] -0.034 | [2] -0.045 | [3] 0.064 | [4] -0.057 | [5] 0.067

SLC39A11 (UniProt Q8N1S5)
UniProt Q8N1S5, sequence (Q8N1S5 whole entry, looked up): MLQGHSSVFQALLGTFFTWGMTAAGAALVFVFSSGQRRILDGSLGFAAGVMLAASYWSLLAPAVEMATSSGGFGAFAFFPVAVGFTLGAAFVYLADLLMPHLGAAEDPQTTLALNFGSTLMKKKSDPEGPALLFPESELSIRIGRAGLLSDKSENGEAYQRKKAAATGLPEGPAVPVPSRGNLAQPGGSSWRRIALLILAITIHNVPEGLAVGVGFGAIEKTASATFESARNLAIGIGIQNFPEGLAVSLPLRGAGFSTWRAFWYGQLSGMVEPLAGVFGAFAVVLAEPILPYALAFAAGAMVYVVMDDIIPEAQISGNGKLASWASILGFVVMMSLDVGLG
inactive: [1] 0.053 | [2] 0.072 | [3] 0.078 | [4] -0.323 | [5] -0.003

SLC6A6 (UniProt P31641)
inactive: [1] -0.002 | [2] 0.065 | [3] 0.039 | [4] 0.018 | [5] 0.035

TJP1 (UniProt Q07157)
inactive: [1] 0 | [2] 0.028 | [3] 0.069 | [4] 0.014 | [5] 0.023

TFRC (UniProt P02786)
inactive: [1] 0.058 | [2] 0.032 | [3] 0.008 | [4] 0.011 | [5] 0.021

TAF9 (UniProt Q16594)
UniProt Q16594, sequence (Q16594 whole entry, looked up): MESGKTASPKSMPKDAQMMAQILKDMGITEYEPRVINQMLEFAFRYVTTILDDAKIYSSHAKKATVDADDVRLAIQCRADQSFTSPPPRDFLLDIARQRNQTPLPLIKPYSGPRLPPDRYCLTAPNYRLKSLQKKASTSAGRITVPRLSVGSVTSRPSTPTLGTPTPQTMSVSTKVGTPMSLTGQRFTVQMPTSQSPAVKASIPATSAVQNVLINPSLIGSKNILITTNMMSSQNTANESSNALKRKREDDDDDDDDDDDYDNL
inactive: [1] 0.046 | [2] -0.043 | [3] -0.114 | [4] 0.049 | [5] 0.019

SLK isoform 2 (UniProt Q9H2G2)
inactive: [1] 0.016 | [2] 0.034 | [3] 0.042 | [4] 0.021 | [5] -0.005

SNX6 (UniProt Q9UNH7)
UniProt Q9UNH7, sequence (Q9UNH7 whole entry, looked up): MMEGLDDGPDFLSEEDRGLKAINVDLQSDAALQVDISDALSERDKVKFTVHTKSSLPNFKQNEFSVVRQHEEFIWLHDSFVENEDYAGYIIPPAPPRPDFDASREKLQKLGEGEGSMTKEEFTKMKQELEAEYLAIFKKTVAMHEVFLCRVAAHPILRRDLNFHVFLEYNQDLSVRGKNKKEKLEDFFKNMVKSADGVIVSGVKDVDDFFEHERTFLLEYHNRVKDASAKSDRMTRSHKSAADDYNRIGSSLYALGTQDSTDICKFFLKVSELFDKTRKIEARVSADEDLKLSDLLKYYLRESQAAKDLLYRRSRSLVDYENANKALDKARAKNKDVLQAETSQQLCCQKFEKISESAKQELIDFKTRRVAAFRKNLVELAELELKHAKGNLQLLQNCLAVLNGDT
inactive: [1] -0.037 | [2] 0.039 | [3] 0.053 | [4] 0.012 | [5] -0.11

SRSF11 (UniProt Q05519)
UniProt Q05519, sequence (Q05519 whole entry, looked up): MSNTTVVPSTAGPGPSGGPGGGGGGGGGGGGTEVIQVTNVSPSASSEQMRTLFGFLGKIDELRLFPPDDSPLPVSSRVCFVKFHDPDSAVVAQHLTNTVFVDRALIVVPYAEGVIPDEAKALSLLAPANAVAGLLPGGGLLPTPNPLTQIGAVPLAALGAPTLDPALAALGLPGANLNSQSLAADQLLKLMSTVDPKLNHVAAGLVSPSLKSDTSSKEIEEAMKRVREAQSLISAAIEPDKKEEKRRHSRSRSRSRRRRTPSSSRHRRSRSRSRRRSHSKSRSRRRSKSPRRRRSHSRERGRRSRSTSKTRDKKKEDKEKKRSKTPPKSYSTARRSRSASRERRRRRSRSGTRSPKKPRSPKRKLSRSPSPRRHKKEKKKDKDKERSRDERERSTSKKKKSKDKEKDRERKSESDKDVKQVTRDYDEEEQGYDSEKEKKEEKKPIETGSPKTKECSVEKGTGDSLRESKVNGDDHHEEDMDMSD
inactive: [1] 0.008 | [2] 0.037 | [3] 0.044 | [4] -0.082 | [5] -0.028

SRC isoform 2 (UniProt P12931)
inactive: [1] 0.016 | [2] 0.181 | [3] 0.125 | [4] 0.042 | [5] 0.003

STK25 (UniProt O00506)
inactive: [1] -0.022 | [2] 0.111 | [3] 0.015 | [4] -0.019 | [5] -0.016

STARD9 (UniProt Q9P2P6)
inactive: [1] -0.073 | [2] 0.147 | [3] -0.072 | [4] 0.042 | [5] -0.087

TERF2IP (UniProt Q9NYB0)
inactive: [1] 0.003 | [2] 0.01 | [3] 0.004 | [4] -0.01 | [5] 0.066

SNRPD3 (UniProt P62318)
UniProt P62318, sequence (P62318 whole entry, looked up): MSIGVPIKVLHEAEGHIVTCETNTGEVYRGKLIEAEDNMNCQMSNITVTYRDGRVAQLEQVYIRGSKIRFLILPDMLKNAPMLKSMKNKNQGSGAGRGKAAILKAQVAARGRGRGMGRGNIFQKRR
inactive: [1] 0.035 | [2] -0.029 | [3] 0 | [4] 0.106 | [5] 0.036

TBC1D9B (UniProt Q66K14)
inactive: [1] -0.025 | [2] 0.093 | [3] 0.042 | [4] 0.02 | [5] -0.062

STAT5A (UniProt P42229)
inactive: [1] -0.028 | [2] 0.058 | [3] 0.134 | [4] -0.006 | [5] 0.008

THADA (UniProt Q6YHU6)
inactive: [1] -0.06 | [2] 0.066 | [3] 0.011 | [4] -0.027 | [5] -0.032

SREBF1 isoform 4 (UniProt P36956)
inactive: [1] 0.026

SRSF4 (UniProt Q08170)
inactive: [1] 0.09 | [2] -0.166 | [3] -0.124 | [4] 0.073 | [5] 0.096

SP100 isoform 4 (UniProt P23497)
UniProt P23497, sequence (P23497 whole entry, looked up): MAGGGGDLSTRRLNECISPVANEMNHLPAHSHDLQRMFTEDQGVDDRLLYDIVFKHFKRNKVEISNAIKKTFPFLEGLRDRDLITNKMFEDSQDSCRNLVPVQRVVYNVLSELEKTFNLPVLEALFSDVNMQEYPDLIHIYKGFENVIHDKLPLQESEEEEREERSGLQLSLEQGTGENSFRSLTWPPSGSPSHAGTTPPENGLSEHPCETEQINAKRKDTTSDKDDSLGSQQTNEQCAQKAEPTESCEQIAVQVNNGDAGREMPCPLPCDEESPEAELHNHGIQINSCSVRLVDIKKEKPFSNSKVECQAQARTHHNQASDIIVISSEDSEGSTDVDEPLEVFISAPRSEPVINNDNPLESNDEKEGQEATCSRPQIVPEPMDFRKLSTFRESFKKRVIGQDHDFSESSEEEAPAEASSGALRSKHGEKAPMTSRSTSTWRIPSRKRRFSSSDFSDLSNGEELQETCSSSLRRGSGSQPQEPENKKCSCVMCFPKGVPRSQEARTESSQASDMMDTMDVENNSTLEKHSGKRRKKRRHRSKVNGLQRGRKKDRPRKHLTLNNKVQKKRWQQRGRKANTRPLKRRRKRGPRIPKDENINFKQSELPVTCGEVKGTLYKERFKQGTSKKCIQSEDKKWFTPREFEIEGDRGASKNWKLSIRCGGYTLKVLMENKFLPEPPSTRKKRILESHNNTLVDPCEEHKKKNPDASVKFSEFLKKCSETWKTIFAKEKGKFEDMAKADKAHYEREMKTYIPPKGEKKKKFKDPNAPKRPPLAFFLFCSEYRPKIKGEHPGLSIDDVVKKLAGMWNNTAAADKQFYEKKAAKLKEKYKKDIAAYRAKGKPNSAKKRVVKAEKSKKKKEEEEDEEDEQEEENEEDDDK
inactive: [1] -0.006 | [2] -0.015 | [3] -0.047 | [4] 0 | [5] 0.024

SMAD9 (UniProt O15198)
inactive: [1] -0.104 | [2] 0.094 | [3] -0.001 | [4] 0.076 | [5] -0.054

TANK (UniProt Q92844)
inactive: [1] -0.001 | [2] -0.093 | [3] -0.019 | [4] 0.02 | [5] 0.026

STARD7 (UniProt Q9NQZ5)
inactive: [1] -0.018 | [2] 0.075 | [3] 0.145 | [4] 0.063 | [5] -0.017

SMAD2 (UniProt Q15796)
inactive: [1] -0.014 | [2] 0.022 | [3] 0.056 | [4] -0.02 | [5] -0.066

SMAP2 (UniProt Q8WU79)
inactive: [1] -0.041 | [2] 0.013 | [3] 0.086 | [4] 0.001 | [5] 0.011

SP3 (UniProt Q02447)
inactive: [1] 0.018 | [2] -0.024 | [3] -0.043 | [4] 0.025 | [5] 0.009

TAOK1 (UniProt Q7L7X3)
UniProt Q7L7X3, sequence (Q7L7X3 whole entry, looked up): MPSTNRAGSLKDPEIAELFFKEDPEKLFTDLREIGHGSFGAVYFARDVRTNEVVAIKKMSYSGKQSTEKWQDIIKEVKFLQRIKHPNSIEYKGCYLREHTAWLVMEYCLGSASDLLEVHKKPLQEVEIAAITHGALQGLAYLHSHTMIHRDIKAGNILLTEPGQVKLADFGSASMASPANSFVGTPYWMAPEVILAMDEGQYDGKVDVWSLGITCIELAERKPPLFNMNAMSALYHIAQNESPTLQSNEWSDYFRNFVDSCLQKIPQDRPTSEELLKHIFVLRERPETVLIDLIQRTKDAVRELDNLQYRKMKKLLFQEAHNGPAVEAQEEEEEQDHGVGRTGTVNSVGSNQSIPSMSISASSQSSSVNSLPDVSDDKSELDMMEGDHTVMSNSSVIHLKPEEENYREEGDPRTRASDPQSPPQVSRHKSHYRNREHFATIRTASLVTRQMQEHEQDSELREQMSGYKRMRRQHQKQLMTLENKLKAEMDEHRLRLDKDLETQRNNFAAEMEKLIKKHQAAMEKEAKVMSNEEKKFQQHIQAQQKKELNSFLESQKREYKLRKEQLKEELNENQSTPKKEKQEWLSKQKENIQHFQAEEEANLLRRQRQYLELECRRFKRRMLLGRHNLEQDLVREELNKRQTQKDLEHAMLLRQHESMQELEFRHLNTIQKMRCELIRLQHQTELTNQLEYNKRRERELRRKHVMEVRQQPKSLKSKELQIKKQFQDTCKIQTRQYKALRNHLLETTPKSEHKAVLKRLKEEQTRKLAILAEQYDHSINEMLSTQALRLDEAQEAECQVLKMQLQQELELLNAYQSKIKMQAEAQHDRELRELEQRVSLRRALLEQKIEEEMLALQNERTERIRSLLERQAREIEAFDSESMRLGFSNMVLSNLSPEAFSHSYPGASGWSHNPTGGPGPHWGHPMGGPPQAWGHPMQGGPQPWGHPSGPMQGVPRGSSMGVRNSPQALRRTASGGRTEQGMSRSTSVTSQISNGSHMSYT
inactive: [1] 0.057 | [2] 0.095 | [3] 0.041 | [4] 0.012 | [5] 0.002

SMAP (UniProt O00193)
UniProt O00193, sequence (O00193 whole entry, looked up): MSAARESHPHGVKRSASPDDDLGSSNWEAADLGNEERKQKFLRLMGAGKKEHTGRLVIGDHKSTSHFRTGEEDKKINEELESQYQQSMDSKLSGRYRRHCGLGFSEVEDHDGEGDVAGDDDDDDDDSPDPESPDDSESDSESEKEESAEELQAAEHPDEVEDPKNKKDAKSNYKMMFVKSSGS
inactive: [1] -0.082 | [2] 0.011 | [3] 0.03 | [4] -0.039 | [5] 0.003

SRSF6 (UniProt Q13247)
inactive: [1] -0.071 | [2] -0.453 | [3] -0.109 | [4] 0.217 | [5] 0.015

SPCS2 (UniProt Q15005)
inactive: [1] -0.011 | [2] 0.043 | [3] -0.034 | [4] -0.061 | [5] -0.031

STARD3 (UniProt Q14849)
inactive: [1] 0.011 | [2] -0.036 | [3] 0.14 | [4] 0.066 | [5] -0.153

TIMM10B (UniProt Q9Y5J6)
inactive: [1] -0.018 | [2] 0.18 | [3] 0.058 | [4] 0.066 | [5] -0.026

TM9SF2 (UniProt Q99805)
inactive: [1] 0.018 | [2] 0.035 | [3] 0.054 | [4] -0.044 | [5] -0.028

TIMM10 (UniProt P62072)
UniProt P62072, sequence (P62072 whole entry, looked up): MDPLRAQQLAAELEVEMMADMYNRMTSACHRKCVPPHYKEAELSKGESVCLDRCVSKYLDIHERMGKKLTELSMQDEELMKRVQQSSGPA
inactive: [1] -0.013 | [2] -0.043 | [3] 0.042 | [4] -0.033 | [5] 0.022

SLC30A7 (UniProt Q8NEW0)
inactive: [1] -0.033 | [2] 0.052 | [3] -0.049 | [4] 0.039 | [5] -0.011

TLK2 isoform 2 (UniProt Q86UE8)
inactive: [1] 0.006 | [2] 0.021 | [3] 0.041 | [4] -0.007 | [5] 0.051

SLC30A10 (UniProt Q6XR72)
inactive: [1] 0.066 | [2] -0.005 | [3] 0.113 | [4] -0.003 | [5] 0.059

TBC1D24 (UniProt Q9ULP9)
inactive: [1] -0.108 | [2] 0.152 | [3] 0.02 | [4] -0.029 | [5] -0.061

STK39 (UniProt Q9UEW8)
inactive: [1] -0.105 | [2] -0.015 | [3] 0.034 | [4] -0.026 | [5] -0.029

TBC1D5 isoform 2 (UniProt Q92609)
inactive: [1] -0.046 | [2] 0.055 | [3] 0.066 | [4] 0.003 | [5] -0.034

THRAP3 (UniProt Q9Y2W1)
inactive: [1] 0.09 | [2] 0.193 | [3] -0.072 | [4] 0.046 | [5] 0.028

SYF2 (UniProt O95926)
inactive: [1] 0.032 | [2] 0.029 | [3] -0.077 | [4] 0.145 | [5] 0.065

TMBIM1 (UniProt Q969X1)
inactive: [1] 0.024 | [2] 0.206 | [3] 0.242 | [4] -0.005 | [5] 0.193

SPIRE1 (UniProt Q08AE8)
inactive: [1] 0.079 | [2] 0.002 | [3] 0.196 | [4] -0.01 | [5] 0.075

STAT5B (UniProt P51692)
inactive: [1] 0.036 | [2] 0.08 | [3] 0.05 | [4] 0.033 | [5] 0.052
